SMILES strings stand for the structures. Inconclusive results are not listed. Activity calls are given as the source filed them. The call rests on the fitted dose curve; in most records, active means well fitted inhibition curve with a large enough effect in the signal ratio in the repeat runs (not every such curve was filed as active); inconclusive means weak or mixed curves, or effect the other way; inactive means no such curve, though single readings can be large or run the other way; the % refers to the signal ratio.
On the % scale 0 is the no-effect control and ±100 the full control effect.

Sequence of Estrogen receptor beta (Homo sapiens) (Q92731 whole entry, looked up): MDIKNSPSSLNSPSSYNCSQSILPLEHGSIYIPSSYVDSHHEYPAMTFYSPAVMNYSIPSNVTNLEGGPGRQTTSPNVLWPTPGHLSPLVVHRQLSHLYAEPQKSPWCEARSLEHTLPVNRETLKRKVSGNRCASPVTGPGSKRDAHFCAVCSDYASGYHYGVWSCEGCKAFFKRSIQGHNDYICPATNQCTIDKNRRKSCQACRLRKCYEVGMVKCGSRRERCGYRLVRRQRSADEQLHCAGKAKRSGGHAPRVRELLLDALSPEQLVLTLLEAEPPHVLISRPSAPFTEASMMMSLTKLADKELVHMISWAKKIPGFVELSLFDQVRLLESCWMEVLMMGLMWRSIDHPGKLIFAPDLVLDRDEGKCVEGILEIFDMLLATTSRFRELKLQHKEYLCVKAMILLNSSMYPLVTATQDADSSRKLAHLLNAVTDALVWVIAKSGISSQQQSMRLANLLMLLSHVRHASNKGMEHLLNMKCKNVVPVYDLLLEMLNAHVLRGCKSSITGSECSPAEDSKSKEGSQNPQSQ

The target of this assay is Estrogen receptor beta (Homo sapiens) (UniProt Q92731). The experiment in a line: qHTS assay to identify small molecule antagonists of the estrogen receptor beta (ER-beta) signaling pathway (AID 1259378). As to conditions: ER-beta-UAS-bla HEK293T, beta-lactamase FRET ratio, 16 h; series mostly up to 92.4 µM; activity, negative = inhibition: at the top concentration. From the text:
National Center for Advancing Translational Sciences [NCATS]
NIH Chemical Genomics Center [NCGC]
U.S. Environmental Protection Agency [EPA]
National Institutes of Environmental Health Sciences [NIEHS]
National Toxicology Program [NTP]
U.S. Food and Drug Administration [FDA]
Estrogen receptor (ER), a nuclear hormone receptor, plays an important role in development, metabolic homeostasis and reproduction. Two subtypes of ER, ER-alpha and ER-beta, have similar expression patterns with some uniqueness in both types. Endocrine disrupting chemicals (EDCs) and their interactions with steroid hormone receptors like ER causes disruption of normal endocrine function. To identify the compounds that inhibit ER signaling, an ER-beta-UAS-bla GripTite cell line (Life Technologies, Madison, WI, USA) containing a beta-lactamase reporter gene under the control of an UAS response element was used to screen Tox21 10K compound library.
Tox21 Assay Protocol Summary:
ER-beta-UAS-bla HEK293T cells were dispensed at 2,000 cells/4 uL of assay medium containing 2% charcoal stripped FBS per well into black wall/clear-bottom 1536-well plates using a Multidrop Combi (ThermoFisher Scientific, Waltham, MA) dispenser. After the assay plates were incubated at a 37C and 5% CO2 for 6 hr, 23 nL of compounds dissolved in DMSO, positive controls or DMSO only was transferred to the assay plate by a Pintool station (Kalypsys, San Diego, CA), followed by addition of 1 uL (1nM as final concentration) of 17-beta-estradiol (E2) in assay medium using a BioRAPTR FRD (Flying Reagent Dispenser, Aurora Discovery, San Diego, CA). The plates were incubated at 37C and 5% CO2 for 16 hr. Then 1 uL of LiveBLAzerTM B/G FRET substrate was added using a Flying Reagent Dispenser, the plates were incubated at room temperature for 2 hours, and fluorescence intensity was measured by an Envision plate reader (PerkinElmer, Shelton, CT).
(In general: qHTS replaces the single test concentration by a dilution series.)
For the compound `C=O`, the “activity, negative = inhibition” value is 0.541% (inactive).
As to `Cc1ccc(C(C)C)cc1O`, the “activity, negative = inhibition” value was 1.24% (inactive).
The figure for `CCCCCCCCCC/C=C/C#N` is 0.402% (inactive).
To `CC1(O)CSC(C)(O)CS1` (stereo not given) belongs -1.88% (inactive); to `Cc1ccc(C)c(N)c1`, 4.89% (inactive); to `CN1CCN(C2=Nc3ccccc3Oc3ccc(Cl)cc32)CC1`, -25.4% [at 42.5 µM] (inactive).
The figure for `C=C(C)C(=O)OCCOP(=O)(O)O` is 3.26% (inactive); for `CCCOc1ccc2c(c1)CC[C@@H]1[C@@H]2CC[C@]2(C)C(OC)CC[C@@H]12` (stereo not given in full) it is -4.73% [at 42.5 µM] (inactive).
As for `NC(Cc1ccc(F)cc1)C(=O)O` (stereo not given), the activity, negative = inhibition is 7.98% [at 8.39 µM] (inactive).
The figure for `COc1ccc(Nc2ccc(OC)cc2)cc1` is -15.3% (inactive); for `CCCCCCCCCCCCCCCCOP(=O)([O-])OCC[N+](C)(C)C` it is -17.9% [at 42.5 µM] (inactive).
To `CN(C)CCOc1ccccc1Cc1ccccc1` belongs -16.3% [at 42.5 µM] (inactive); to `OCc1c2ccccc2cc2ccccc12`, -14.9% (inactive).
The figure for `CC[C@H]1CC[C@H](NCc2cc3c(cc2OC)[C@H]2C[C@H]2C(=O)N3C)[C@H](c2ccccc2)N1` is -13.3% (inactive); for `CC(C)NCC(O)COc1ccc(CCOCC2CC2)cc1` (stereo not given) it is 0.755% [at 42.5 µM] (inactive); for `CC(=O)OC1C2(C)CCC(C2)C1(C)C` (stereo not given) it is 12.8% (inactive).
`CC(C)(C)c1ccc(OC(=O)c2ccccc2O)cc1`: the “activity, negative = inhibition” value is -9.68% (inactive).
The figure for `OCCN(CCO)c1ccccc1` is -1.29% (inactive).
The figure for `FC(F)(F)C(F)(F)C(F)(F)C(F)(F)C(F)(F)C(F)(F)C(F)(F)C(F)(F)Br` is 11.8% [at 42.5 µM] (inactive); for `CCOc1ccc(OCC)c(Cl)c1` it is 17.2% (inactive); for `Cc1c(C(=O)NCCO)[n+](=O)c2ccccc2n1[O-]` it is -0.82% [at 42.5 µM] (inactive).
As to `CN1CCN(c2c(F)cc3c(=O)c(C(=O)O)cn4c3c2SCC4)CC1`, the “activity, negative = inhibition” value was 13.1% [at 42.5 µM] (inactive).
Turning to `OCCN(CCO)CCN(CCO)CCO`, the “activity, negative = inhibition” value was -2.1% (inactive).
The figure for `CC1(C)S[C@@H]2[C@H](NC(=O)C(C(=O)O)c3ccccc3)C(=O)N2[C@H]1C(=O)O` (stereo not given in full) is 20.6% [at 42.5 µM] (inactive).
To `Oc1ccccc1F` belongs 8.34% (inactive); to `ICCc1ccccc1`, 13.1% (inactive).
The figure for `O=[N+]([O-])c1nccn1CO[C@@H](CO)[C@H](O)CO` is 8.13% [at 42.5 µM] (inactive); for `OCCN1CCN(CCO)CC1` it is 8.42% (inactive).
In the case of `Cc1cn([C@@H]2O[C@H](CO)[C@@H](O)[C@@H]2F)c(=O)[nH]c1=O`, the “activity, negative = inhibition” value was 0.074% [at 42.5 µM] (inactive).
`C=CC(C)(O)CC/C=C(\C)CCC=C(C)C` (stereo not given): the “activity, negative = inhibition” value is 11.8% (inactive).
The figure for `CC(C)O` is 9.01% (inactive); for `CO[C@@]1(NC(=O)CSCC#N)C(=O)N2C(C(=O)O)=C(CSc3nnnn3C)CS[C@@H]21` it is 20.1% [at 42.5 µM] (inactive).
The figure for `ClC(Cl)Cl` is 8.92% (inactive).
To `CCC1(C)NC(=O)NC1=O` (stereo not given) belongs 19.5% (inactive).
Regarding `CN1CCC[C@@H]1Cc1c[nH]c2ccc(CCS(=O)(=O)c3ccccc3)cc12`, the “activity, negative = inhibition” value is 0.427% [at 42.5 µM] (inactive).
The figure for `COc1ccccc1N1CCN(CCCNc2cc(=O)n(C)c(=O)n2C)CC1` is 8.72% [at 42.5 µM] (inactive); for `CCCC(CCC)(C(=O)OCC)C(=O)OCC` it is 2.89% [at 42.5 µM] (inactive); for `CCCS(=O)c1ccc2nc(NC(=O)OC)[nH]c2c1` (stereo not given) it is 5.63% [at 42.5 µM] (inactive).
To `CCOc1ccc(NS(=O)(=O)c2ccc(N)cc2)nn1` belongs -1.72% [at 42.5 µM] (inactive); to `CCCCNCCCC`, 17.2% (inactive).
